Records with an inconclusive call do not appear. Calls of active or inactive are those of the source. Unless noted, calls follow the shape of the dose curve; as a rule, active = well fitted curve in the direction sought with a large enough effect; inconclusive = small, poorly fitted or top-dose-only effect, or another doubt; inactive = no such curve, though single readings can be large; an effect the other way counts as inactive or inconclusive. Some results are limits rather than exact numbers.

Experiment [1] can be described thus: AP1 Signaling Pathway (AID 357; active = well fitted curve in either direction with a large enough effect, not every such curve was filed as active;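 also: ME-180 reporter cells stimulated with EGF at its EC50 level; % is scaled to controls: 0 for no effect and ±100 for the full control effect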). Conditions: ME-180 AP-1-bla reporter, EGF-induced, beta-lactamase ratio, 5 h; at 38 µM (top of the series). The essentials:
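Titration-series screen for positive or negative modulators of EC50 EGF-induced signaling in ME-180 cells carrying an AP-1-driven beta-lactamase reporter. After 5 hours at 37 degrees Celsius, CCF4 460nm/530nm emission ratio gave %Activity; AC50 values derived.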

Experiment [2] concerns the target Cytochrome P450 1A2 (Homo sapiens) (UniProt P05177). Nature of the experiment: p450-cyp1a2 (AID 410; calls by dose curve; also: potency is read from the fitted curve at half-maximal effect). The essentials: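 Luminescent readout of luciferin formed from Luciferin-ME by human CYP1A2; data normalized against complete inhibition by 57 uM furafylline. Enzyme 20nM, substrate 100uM at Km, 100mM KPO4 buffer, 60 min reaction at room temperature.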
A short description of experiment [3]: NFAT Signaling Pathway (AID 444; active = well fitted curve in either direction with a large enough effect, not every such curve was filed as active;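 also: carbachol stimulus at about its EC50 of 1 µM final; % is scaled to controls: 0 for no effect and ±100 for the full control effect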). Conditions: Jurkat NFAT-bla M1, carbachol, beta-lactamase ratio, 5 h; at 38 µM (top of the series). Put shortly: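 Read-out: CCF4 FRET ratio (460 nm/530 nm) after 1 h RT dye loading, used for %activity and AC50 from titration series. Cells: Jurkat NFAT-β-lactamase/M1 line, treated with compound plus 1 uM carbachol for 5 h, 37 °C.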

Experiment [4] is described as follows: Stat Signaling Pathway (AID 446; active = well fitted curve in either direction with a large enough effect, not every such curve was filed as active;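 also: ME-180 cervical cancer cells given 40 pM IL-6 alongside compound; SIE-controlled beta-lactamase reporter measured as 460/530 nm FRET emission ratio; % is scaled to controls: 0 for no effect and ±100 for the full control effect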). The conditions noted are these: ME-180 SIE beta-lactamase reporter, IL-6 stimulated, 5 h; at 38 µM (top of the series). Put shortly: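 Reporter line: ME-180 cervical carcinoma, SIE-beta-lactamase. Treatment: compound with 40 pM IL-6, 5 hrs, 37 C, in low-serum OPTI-MEM with 10 mM HEPES pH 7.3. Detection: 460/530 nm fluorescence.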

Experiment [5] concerns the target Glucocorticoid receptor (Homo sapiens) (UniProt P04150). Nature of the experiment: GR-GFP Redistribution (AID 450;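 active = compounds whose dose series gives a full or clear partial fitted curve of increased nuclear translocation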; also: potency is read from the fitted curve at half-maximal effect). Conditions: U2OS GR-GFP nuclear translocation, laser cytometry, 2 h.
For experiment [6] the target is unchanged. The experiment is described as follows: GR-EFC Redistribution (AID 451; calls by dose curve; also: potency is read from the fitted curve at half-maximal effect). The conditions noted are these: CHO-K1 GR-EFC translocation, beta-gal luminescence, 2 h. Put shortly: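 Translocation of GR-ED fusion to nuclear EA restores b-gal, read by luminescence after 1 h room-temperature detection. Engineered CHO-K1 biosensor cells, 1,000/well, exposed 2 h at 37 C to titrations up to 46 uM final.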

The target in experiment [7] is Mitogen-activated protein kinase 10 (Mus musculus) (UniProt Q61831). Nature of the experiment: JNK3 AlphaScreen Assay (AID 530; active = well fitted curve in either direction with a large enough effect, not every such curve was filed as active;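 also: kinase came from lysate of stimulated human HepG2 cells; signal reports phosphorylation of biotinylated GST-cJun 1-79 at Ser73 with 10 µM ATP; % is scaled to controls: 0 for no effect and ±100 for the full control effect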). The essentials: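 Compound titrations were preincubated 15 minutes at room temperature with substrate, antibody and pre-activated JNK3-containing HepG2 lysate. Reactions were started with 10 uM ATP and stopped with EDTA-containing bead buffer for AlphaScreen detection.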

The target of experiment [8] is 3',5'-cyclic-AMP phosphodiesterase 4B (Homo sapiens) (UniProt Q07343). Nature of the experiment: qHTS Assay for Inhibitors of PDE-IV (AID 607; active = well fitted activation curve with a large enough effect in the main read-out, with a control signal flat, not every such curve was filed as active; also: % of control where 0% means no effect). Put shortly:
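Cell-based read-out of cAMP via a modified cyclic nucleotide-gated channel and membrane potential dye (535/590 nm) in HEK293 cells expressing PDE4 endogenously. Compounds tested up to 22.9 uM final; 100 uM RO 20-1724 reference.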

Experiment [9] has as its target Guanine nucleotide-binding protein G(i) subunit alpha-1 (Homo sapiens) (UniProt P63096). The experiment is described as follows: qHTS Assay for Inhibitors of RGS12 GoLoco Motif Activity (Green Fluorophore) (AID 879).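 Also: 0% = labeled peptide with Gαi1 and full inhibition = labeled peptide alone without protein; negative values mean loss of peptide binding seen as reduced polarization.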 The essentials: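 Fluorescence polarization assay: 50 nM Gαi1 with 10 nM FITC-labeled RGS12 GoLoco peptide in 10 mM Tris pH 7.5, 150 mM NaCl, 0.1 mM GDP, 0.05% NP40, 10 min at room temperature with compound.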

The target in experiment [10] is Cytochrome P450 3A4 (Homo sapiens) (UniProt P08684). The experiment is described as follows: qHTS Assay for Activators of Cytochrome P450 3A4 (AID 885). Also: nearly all actives have a fitted effect of over 65% in size. The essentials:
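Signal was normalized against complete inhibition by 57 uM ketoconazole. The reaction used 20nM CYP3A4 with 25uM Luciferin-PPXE, 10-min compound preincubation and a 60-min NADPH-supported step at RT.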

A short description of experiment [11]: qHTS Assay for Identification of Small Molecule Antagonists for Thrombopoietin (TPO) Signaling Pathway (AID 918). Also: potency is read from the fitted curve at half-maximal effect; nearly all actives have a fitted effect of over 60% in size. Conditions: TPO-dependent cell signaling reporter, antagonist mode. Put shortly:
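Ba/F3 (murine, hTPO-R, GPIIb-luc reporter); overnight IL-3 withdrawal; cpd + TPO 26 pM final (EC50); 24 h 37 C/5% CO2; Steadylite luminescence after 10 min RT.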

Experiment [12] concerns the target Muscarinic acetylcholine receptor M1 (Rattus norvegicus) (UniProt P08482). The experiment is described as follows: qHTS Assay for Antagonists of Acetylcholine Muscarinic M1 Receptor: Kinetic Measurement of Intracellular Calcium Response (AID 943).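 Also: Fluo-4 calcium signal as peak divided by basal fluorescence over 4 min; nearly all actives have a fitted effect of over 75% in size.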 The essentials:
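Rat M1-CHO cells, 2000/well, overnight → Fluo-4 no-wash dye with probenecid, 1 h 37C → compound 10 min, room temp → basal read 6 s → carbachol EC80 (100 nM) → 4 min kinetic read; peak/basal.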

For experiment [13] the target is unchanged. The experiment is described as follows: qHTS Assay for Antagonists of Acetylcholine Muscarinic M1 Receptor: Measurement of IP-One Response (AID 944). Also: nearly all actives have a fitted effect of over 75% in size. The essentials:
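M1-CHO (rat), 2000 cells/well, overnight recovery; cpd 10 min; carbachol EC80 (200 nM), 30 min, HEPES buffer + 50 mM LiCl pH 7.4; IP-One HTRF, Ex 337, Em 620/665 nm.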

For experiment [14], the target named is Pyruvate kinase (Leishmania mexicana) (UniProt Q27686). Nature of the experiment: qHTS Validation Assay for Activators of Leishmania Mexicana Pyruvate Kinase (AID 959). The essentials: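 LmPYK E451W 0.2 nM; 0.5 mM PEP, 0.1 mM ADP, 7 mM MgCl2, 50 mM KCl, imidazole pH 7.2, 0.01% Tween 20, 0.05% BSA; 1 h RT; PKLight luminescence; DMSO-normalized.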
Chain of Pyruvate kinase (Leishmania mexicana) (Q27686 2-499 E452W): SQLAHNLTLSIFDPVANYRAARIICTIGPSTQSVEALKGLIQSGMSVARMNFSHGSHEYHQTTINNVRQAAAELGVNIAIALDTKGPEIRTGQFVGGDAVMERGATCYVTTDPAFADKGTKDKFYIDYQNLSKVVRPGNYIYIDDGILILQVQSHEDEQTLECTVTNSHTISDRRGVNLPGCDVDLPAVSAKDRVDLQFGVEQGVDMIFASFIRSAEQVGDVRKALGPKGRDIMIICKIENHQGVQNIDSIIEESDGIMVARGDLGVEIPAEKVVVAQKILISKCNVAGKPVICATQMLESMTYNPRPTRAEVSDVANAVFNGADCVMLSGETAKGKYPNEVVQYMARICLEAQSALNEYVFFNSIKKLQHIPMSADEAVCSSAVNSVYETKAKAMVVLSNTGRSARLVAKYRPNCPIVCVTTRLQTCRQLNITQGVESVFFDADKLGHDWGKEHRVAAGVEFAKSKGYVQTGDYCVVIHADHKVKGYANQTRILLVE
For experiment [15], the target named is Alpha-galactosidase A (Homo sapiens) (UniProt P06280). The experiment is described as follows: Counterscreen for Glucocerebrosidase Inhibitors: qHTS Assay for Human alpha-Galactosidase at pH 4.5 (AID 992). Also: 0% is about no effect. Put shortly: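 Quantitative HTS: compounds tested from 0.7 nM up to 77 uM against 2 nM enzyme with 80 uM 4-MU alpha-D-galactopyranoside. The 20 min room-temperature reaction is stopped with 1M NaOH/1M glycine, pH 10.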
Chain of Alpha-galactosidase A (Homo sapiens) (P06280 whole entry, looked up): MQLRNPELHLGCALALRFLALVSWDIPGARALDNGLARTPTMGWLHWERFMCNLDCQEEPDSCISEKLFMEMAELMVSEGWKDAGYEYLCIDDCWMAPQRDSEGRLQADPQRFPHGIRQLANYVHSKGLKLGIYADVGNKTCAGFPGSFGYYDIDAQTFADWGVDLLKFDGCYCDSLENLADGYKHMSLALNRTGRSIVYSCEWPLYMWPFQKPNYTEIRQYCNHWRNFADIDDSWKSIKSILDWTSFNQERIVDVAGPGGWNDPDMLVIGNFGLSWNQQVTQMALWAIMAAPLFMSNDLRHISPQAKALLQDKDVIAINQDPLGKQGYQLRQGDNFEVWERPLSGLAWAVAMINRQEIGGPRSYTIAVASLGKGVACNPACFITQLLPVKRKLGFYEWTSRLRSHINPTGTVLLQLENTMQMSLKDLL

Experiment [16] in a line: qHTS Assay for Lipid Storage Modulators (AID 1519; calls by dose curve). The conditions noted are these: Drosophila S3 cells, BODIPY lipid droplet/cell ratio, laser cytometry, cells loaded with oleic acid. Put shortly: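 Cells seeded at 5,000 per well were treated with compounds over a concentration series and loaded with oleic acid (400 uM, as added). Lipid droplet fluorescence (488 nm excitation, 500-530 nm channel) was read by laser-scanning cytometry and normalized to 20 uM Triacsin C.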

A short description of experiment [17]: Counterscreen for APE1 Inhibitors: Fluorescent Dye Displacement Validation Assay (AID 1707).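 Also: plate controls were ThO with dsDNA and no compound for no effect and ThO without dsDNA for full effect.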 Put shortly:
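Compounds are scored by their ability to displace Thiazole Orange (250 nM) from a 50 nM TAMRA-tagged duplex bearing a tetrahydrofuran abasic site. Buffer is 50 mM Tris-HCl pH7.5, 50mM NaCl, 2 mM MgCl2, 0.01% Tween-20.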

Chain of Glucocorticoid receptor (Homo sapiens) (P04150 whole entry, looked up, the tested form may be a part): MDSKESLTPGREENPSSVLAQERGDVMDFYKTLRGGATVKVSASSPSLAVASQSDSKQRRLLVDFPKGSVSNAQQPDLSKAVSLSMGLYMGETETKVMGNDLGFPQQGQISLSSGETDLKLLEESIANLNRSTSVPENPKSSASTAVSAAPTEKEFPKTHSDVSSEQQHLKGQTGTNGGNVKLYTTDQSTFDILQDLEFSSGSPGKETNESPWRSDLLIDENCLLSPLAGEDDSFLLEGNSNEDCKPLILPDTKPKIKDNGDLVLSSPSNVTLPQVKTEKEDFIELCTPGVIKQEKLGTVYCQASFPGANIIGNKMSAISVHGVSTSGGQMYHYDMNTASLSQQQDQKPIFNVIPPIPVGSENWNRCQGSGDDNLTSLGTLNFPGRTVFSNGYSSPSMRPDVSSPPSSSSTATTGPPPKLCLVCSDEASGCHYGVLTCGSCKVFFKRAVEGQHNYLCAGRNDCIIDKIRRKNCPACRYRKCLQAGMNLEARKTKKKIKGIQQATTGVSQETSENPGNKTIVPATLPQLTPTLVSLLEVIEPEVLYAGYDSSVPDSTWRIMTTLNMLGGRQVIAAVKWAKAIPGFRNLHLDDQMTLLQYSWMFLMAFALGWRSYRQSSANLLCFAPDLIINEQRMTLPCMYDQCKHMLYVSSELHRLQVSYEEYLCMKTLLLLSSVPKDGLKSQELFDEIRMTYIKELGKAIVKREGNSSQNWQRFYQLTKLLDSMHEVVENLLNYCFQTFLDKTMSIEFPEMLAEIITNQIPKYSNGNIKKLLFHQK
Chain of Muscarinic acetylcholine receptor M1 (Rattus norvegicus) (P08482 whole entry, looked up): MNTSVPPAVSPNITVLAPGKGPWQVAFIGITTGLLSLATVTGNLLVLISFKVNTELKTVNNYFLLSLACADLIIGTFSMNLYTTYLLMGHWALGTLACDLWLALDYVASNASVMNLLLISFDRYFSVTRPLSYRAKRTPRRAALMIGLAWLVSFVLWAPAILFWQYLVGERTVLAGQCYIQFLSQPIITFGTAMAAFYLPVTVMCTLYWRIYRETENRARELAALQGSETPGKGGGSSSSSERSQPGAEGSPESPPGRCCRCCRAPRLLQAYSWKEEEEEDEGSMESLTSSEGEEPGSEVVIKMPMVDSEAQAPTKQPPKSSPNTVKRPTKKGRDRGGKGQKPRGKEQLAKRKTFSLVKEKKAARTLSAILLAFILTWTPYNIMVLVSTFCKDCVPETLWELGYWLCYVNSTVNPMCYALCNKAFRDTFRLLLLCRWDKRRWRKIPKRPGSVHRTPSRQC
Chain of Guanine nucleotide-binding protein G(i) subunit alpha-1 (Homo sapiens) (P63096 whole entry, looked up): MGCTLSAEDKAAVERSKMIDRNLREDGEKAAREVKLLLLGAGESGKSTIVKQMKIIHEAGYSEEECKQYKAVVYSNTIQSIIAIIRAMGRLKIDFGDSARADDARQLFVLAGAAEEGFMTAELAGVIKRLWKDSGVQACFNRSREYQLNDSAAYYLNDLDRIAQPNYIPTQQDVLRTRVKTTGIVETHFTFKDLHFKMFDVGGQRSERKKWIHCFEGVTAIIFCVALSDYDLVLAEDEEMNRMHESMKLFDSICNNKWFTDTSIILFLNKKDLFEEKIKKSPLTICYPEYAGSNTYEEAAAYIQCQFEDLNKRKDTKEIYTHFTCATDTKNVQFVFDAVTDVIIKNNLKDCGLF
Chain of Cytochrome P450 1A2 (Homo sapiens) (P05177 whole entry, looked up): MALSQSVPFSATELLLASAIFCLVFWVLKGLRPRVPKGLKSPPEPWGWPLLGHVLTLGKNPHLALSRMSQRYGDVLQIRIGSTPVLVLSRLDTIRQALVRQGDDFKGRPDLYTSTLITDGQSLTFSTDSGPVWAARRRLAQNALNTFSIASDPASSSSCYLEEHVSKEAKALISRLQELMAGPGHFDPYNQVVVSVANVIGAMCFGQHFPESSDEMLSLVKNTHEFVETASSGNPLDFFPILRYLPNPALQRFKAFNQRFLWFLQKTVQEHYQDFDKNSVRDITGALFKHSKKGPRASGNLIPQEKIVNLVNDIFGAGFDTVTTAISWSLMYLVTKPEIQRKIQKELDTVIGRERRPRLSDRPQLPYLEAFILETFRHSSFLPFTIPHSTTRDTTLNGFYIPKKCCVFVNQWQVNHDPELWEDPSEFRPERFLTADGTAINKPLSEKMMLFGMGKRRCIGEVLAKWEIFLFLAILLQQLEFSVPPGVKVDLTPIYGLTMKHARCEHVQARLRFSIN
Chain of 3',5'-cyclic-AMP phosphodiesterase 4B (Homo sapiens) (Q07343 whole entry, looked up): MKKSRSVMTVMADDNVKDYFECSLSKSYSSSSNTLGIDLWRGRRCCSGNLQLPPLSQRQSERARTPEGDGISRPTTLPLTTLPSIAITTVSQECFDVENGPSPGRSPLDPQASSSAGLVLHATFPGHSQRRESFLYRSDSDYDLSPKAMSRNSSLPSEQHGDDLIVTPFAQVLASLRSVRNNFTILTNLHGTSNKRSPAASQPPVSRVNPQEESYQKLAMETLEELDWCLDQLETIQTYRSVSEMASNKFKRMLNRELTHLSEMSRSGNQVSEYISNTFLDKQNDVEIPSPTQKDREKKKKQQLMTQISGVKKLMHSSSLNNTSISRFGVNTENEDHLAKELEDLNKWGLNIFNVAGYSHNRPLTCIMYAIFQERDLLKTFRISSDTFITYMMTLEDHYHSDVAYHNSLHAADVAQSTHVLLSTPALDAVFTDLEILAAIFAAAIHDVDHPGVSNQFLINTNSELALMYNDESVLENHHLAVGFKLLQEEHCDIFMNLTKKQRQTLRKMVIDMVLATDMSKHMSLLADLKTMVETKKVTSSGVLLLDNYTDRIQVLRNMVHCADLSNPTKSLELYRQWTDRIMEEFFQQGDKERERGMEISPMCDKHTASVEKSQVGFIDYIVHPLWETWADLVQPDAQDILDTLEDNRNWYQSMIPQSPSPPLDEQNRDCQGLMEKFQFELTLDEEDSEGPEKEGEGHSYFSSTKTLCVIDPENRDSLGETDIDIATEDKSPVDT
Chain of Cytochrome P450 3A4 (Homo sapiens) (P08684 whole entry, looked up): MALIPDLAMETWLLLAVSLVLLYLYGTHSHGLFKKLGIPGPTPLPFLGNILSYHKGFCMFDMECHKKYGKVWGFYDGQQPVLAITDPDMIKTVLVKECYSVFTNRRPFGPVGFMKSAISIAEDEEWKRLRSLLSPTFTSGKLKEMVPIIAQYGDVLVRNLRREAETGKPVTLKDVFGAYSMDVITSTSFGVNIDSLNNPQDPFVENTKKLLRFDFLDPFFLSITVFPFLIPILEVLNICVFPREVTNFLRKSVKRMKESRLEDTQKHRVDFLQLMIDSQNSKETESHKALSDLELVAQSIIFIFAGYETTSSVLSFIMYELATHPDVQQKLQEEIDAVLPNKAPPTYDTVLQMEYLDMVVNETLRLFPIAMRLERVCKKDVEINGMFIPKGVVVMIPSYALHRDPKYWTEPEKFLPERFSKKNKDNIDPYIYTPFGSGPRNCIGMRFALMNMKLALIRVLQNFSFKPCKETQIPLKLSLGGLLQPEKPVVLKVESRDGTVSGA

Turning to `S=C(Nc1ccccc1)Nc1nccs1`, the activity change, negative = inhibition was -16.9% (inactive) in [1], 0.515% (inactive) in experiment [3] and -0.0683% (inactive) in experiment [16] (at 57.5 µM (top of the series)). For the same compound, the Potency was 0.794 µM (active) in experiment [2], > 46 µM (inactive) in experiment [5], > 46 µM (inactive) in [6] and 20 µM (active) in [11]. The activity, negative = inhibition in experiment [4] was 11.6% (inactive). In addition, the Potency entry in experiment [7], in [8], in experiment [10], in experiment [12], in [13] and in experiment [14] was “inactive” throughout. The Potency result in experiment [17] is “inactive”. The compound was called inactive in [9] and in experiment [15]. Besides, the max response in experiment [16] (measured here: cell count channel max response) is -12.9%; in experiment [16] (measured here: lipid channel max response) it was -14.9%.

Source of the values: PubChem BioAssay (NCATS).
